Measurements reported in PubChem BioAssay AID1159580 (chemical genetic matrix, 2015).
Screen size: about 5,500 compounds; about 2,000 (36%) were called active. About 18% were inconclusive and are not listed. No stated cut-off is given here; in the data, active means normalized growth mostly below about 0.91 (no sharp cut-off); inconclusive means no clear call, values can overlap the other calls; inactive means mostly above about 0.92. The list shows a part of the results.

Assay: chemical genetic growth profiling, strain panel (AID 1159580);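 further: tested at 20 µM; growth read once vehicle control cultures reached saturation at 30 °C; 1 = growth at the plate median or of vehicle wells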
Settings: S. cerevisiae deletion strains, growth OD

Measured: normalized growth

CCn1cc(C(=O)O)c(=O)c2ccc(Cc3ccccc3)nc21
inactive: locus YAL013W, strain DEP1, stronger effect = lower value 1.03 | locus YAL040C, strain CLN3, stronger effect = lower value 1 | locus YCL061C, strain MRC1 (second series), stronger effect = lower value 1.01 | locus YDR363W, strain ESC2, stronger effect = lower value 1.01 | locus YER002W, strain NOP16, stronger effect = lower value 0.964 | locus YGR078C, strain PAC10, stronger effect = lower value 0.971 | locus YJR075W, strain HOC1, stronger effect = lower value 1.02 | locus YMR263W, strain SAP30, stronger effect = lower value 1 | locus YMR307W, strain GAS1, stronger effect = lower value 1 | locus YNL128W, strain TEP1, stronger effect = lower value 0.988 | locus YNL153C, strain GIM3, stronger effect = lower value 0.923 | locus YNL175C, strain NOP13, stronger effect = lower value 0.972 | locus YNL197C, strain WHI3, stronger effect = lower value 0.942 | locus YNL224C, strain SQS1, stronger effect = lower value 0.965 | locus YNL322C, strain KRE1, stronger effect = lower value 0.991 | locus YOR083W, strain WHI5 (second series), stronger effect = lower value 1.09 | locus YPL241C, strain CIN2, stronger effect = lower value 1.01
